# Experimental data published in ChEMBL document CHEMBL3433997, “St. Jude Leishmania screening dataset” (2016).
# Biological target: Hexose transporter 1 (Plasmodium falciparum) (UniProt O97467)
# Test: ST_JUDE_LEISH: Cytotoxicity at 2uM final concentration against transgenic Leishmania Mexicana promastigotes LmPfHT that are glucose transport deficient and complemented with the Plasmodium falciparum hexose transporter. Activity is measured by DNA content using SYBR green in vitro
# Type: functional
row,SMILES,inhibition [%]
1,CCCCNC(=O)[C@@H]1CCCN1C(=O)c1ccc(O)c(-c2ccc(Cl)c(Cl)c2)c1,0.27
2,COc1cccc(C(=O)Nc2nonc2-c2ccc(OC)c(OC)c2)c1,2.49
3,N#Cc1ccc2c(c1)CCN(CCC1CCC(NC(=O)Nc3ccncc3)CC1)C2 (stereo unspecified),3.65
4,O=C(Nc1ccc(Br)cc1)c1cc(Br)ccc1NS(=O)(=O)c1ccc(C(F)(F)F)cc1,0.98
5,O=C(Nc1ccc(-c2csc3nccn23)cc1)c1ccc(Cl)cc1,4.05
6,COCCNCc1cccc(-c2ccc3c(Nc4ccc(Oc5ccccc5)cc4)ccnc3c2)c1,1.17

# Biological target: Glucose transporter (Leishmania mexicana) (UniProt O61059)
# Test: ST_JUDE_LEISH: Cytotoxicity at 2uM final concentration against transgenic Leishmania Mexicana promastigotes LmGT2 that are glucose transport deficient and complemented with the L. Mexicana glucose transporter 2. Activity is measured by DNA content using SYBR green in vitro
# Type: functional
row,SMILES,inhibition [%]
1,O=C(CNC1=NCCN1)Nc1ccc(NC(=O)Nc2ccc(NC(=O)CNC3=NCCN3)cc2)cc1,0.21
2,COc1cc(Nc2ccc3cc(S(=O)(=O)N4CCCCC4C)ccc3n2)cc(OC)c1OC (stereo unspecified),0.58
3,Cc1cccc2nc(-c3ccc(-c4ccc(CNCCCN5CCCC5=O)cc4)s3)[nH]c12,3.25
4,CN1CCN(CC(O)CNC(=O)Nc2ccc(Cl)cc2)CC1 (stereo unspecified),2.94
5,COc1ccc2nc3cc(Cl)ccc3c(N)c2c1,3.3
6,O=[N+]([O-])c1ccc(Oc2ccccc2CNCC2CCN(CC3CCCCC3)CC2)cc1,7.15
7,O=C(NCCCCN1CCC(c2c[nH]c3ccccc23)CC1)c1sc(-c2ccc(C(F)(F)F)cc2)nc1CO,5.81
8,COc1ccc2nccc([C@@H](O)CN3CCC(NCc4cc5c(Cl)cccc5[nH]4)CC3)c2c1,2.34
9,COc1ccc(C=NN=c2cc(C)[nH]c3ccc(C)cc23)c2ccccc12,-1.89
10,O=C(Nc1cccc(N2CCC(NCc3cnn(-c4cccc(F)c4)c3)CC2)c1)c1ccncc1,-0.33
11,COc1cccc(CN2CCC3(CC2)CN(C(=O)Nc2ccc(Cl)c(Cl)c2)C3)c1,3.35
12,Clc1ccc(C=NN=c2cc[nH]c3ccccc23)cc1,6.25
13,O=C(Nc1cc(C(F)(F)F)cc(C(F)(F)F)c1)N1CCC(CCN2CCC(c3c[nH]c4ccccc34)CC2)CC1,4.71
14,c1ccc(Oc2ccc(Nc3ccnc(Nc4ccc(OCCN5CCCCC5)cc4)n3)cc2)cc1,18.4
15,COc1ccc(-c2cc(-c3ccc(S(C)(=O)=O)cc3)cnc2N)cn1,3.66
16,CNC(=O)Cc1ccc(C(=O)Nc2cccc(-c3csc(-c4nc5ccccc5[nH]4)c3)c2)cc1,1.68
17,COc1cccc(C2=CC(C)(C)Oc3cc(OCCN(C)C)ccc32)c1,4.3
18,COC(=O)c1cccc(CNCc2ccc(-c3ccc(-c4nc5cc(C(F)(F)F)ccc5[nH]4)s3)cc2)c1,0.84
19,CN1CCC(NCc2cccc(-c3cccc(S(=O)(=O)NCc4ccccc4)c3)c2)CC1,2.47
20,Clc1ccc(-n2cnc3c(Nc4ccc(Oc5ccccc5)cc4)ncnc32)cc1Cl,-1.22

row,SMILES,inhibition [%]
1,CCCCCCN1CCCN(Cc2ccc(C(=O)Nc3cccc(CC)c3)cc2)CC1,8.83
2,N=C(N)Nc1ccc(Cc2ccc(NC(=N)N)cc2)cc1,0.58
3,CC1(C)CC2CC(C)(CN2C(=O)c2cc(C(C)(C)C)nn2Cc2ccccc2)C1 (stereo unspecified),5.94
4,CCOc1cc(CNCCCCCCNCc2cc(OCC)c(OCC)c3ccccc23)c2ccccc2c1OCC,103
5,CCCCCn1c(Sc2ccc(C#N)c([N+](=O)[O-])c2)nnc1-c1ccccc1,4.33
6,COc1ccccc1C(=O)Nc1cccc(N2CCC(NCc3ccc(-n4cccn4)cc3)CC2)c1,5.84
7,O=C(Nc1cccc(OC2CCN(Cc3ccccc3)CC2)c1)c1ccc(Cl)c(Cl)c1,3.44
8,CCCCc1ccc(NC(=O)Nc2ccc3c(c2)CCNCC3)cc1,1.65
9,CC(C)(CNCc1ccccc1)c1nc(-c2ccc(Cl)c(O)c2)c(-c2ccncc2)[nH]1,3.53
10,CCCCCCNC(=N)c1ccc(OCCCCCOc2ccc(C(=N)NCCCCCC)cc2)cc1,37.2
11,Clc1cc(Nc2ncnc3sc(C#Cc4ncc[nH]4)cc23)ccc1OCc1ccccn1,-0.27
12,O=c1cc(NCCCNCc2cccc(OC(F)(F)F)c2)[nH]c2ccccc12,4.57
13,O=C(/C=C/c1ccc(Cl)cc1)NCCCCCN1CCCN(C(=O)Nc2ccc(Cl)c(C(F)(F)F)c2)CC1,2.81
14,CN1CCN(c2cc3c(cc2Cl)CCN3C(=O)Nc2ccc(NC(=O)c3ccc(C(F)(F)F)cc3)cc2)CC1,1.98
15,CCCCNC(=O)[C@@H]1CCCN1C(=O)c1ccc(O)c(-c2ccc(Cl)c(Cl)c2)c1,-3.49
16,COc1cccc(C(=O)Nc2nonc2-c2ccc(OC)c(OC)c2)c1,1.34
17,N#Cc1ccc2c(c1)CCN(CCC1CCC(NC(=O)Nc3ccncc3)CC1)C2 (stereo unspecified),5.01
18,O=C(Nc1ccc(Br)cc1)c1cc(Br)ccc1NS(=O)(=O)c1ccc(C(F)(F)F)cc1,0.46
19,O=C(Nc1ccc(-c2csc3nccn23)cc1)c1ccc(Cl)cc1,-0.28
20,COCCNCc1cccc(-c2ccc3c(Nc4ccc(Oc5ccccc5)cc4)ccnc3c2)c1,-0.14
